Structures are written as SMILES. Hit rate of the full screen: of about 39,000 compounds, about 3,300 (8.5%) were called active. The sample as a whole holds a higher share of actives than the screen did.

The test relates to HepG2. Put plainly: cytotoxicity call (relative viability < 0.9). The conditions noted are these: 10 µM.
Take `Cc1ccc(S(=O)(=O)N(C)C[C@H]2OCCCC[C@@H](C)Oc3ccc(NC(=O)Nc4ccc(C(F)(F)F)cc4)cc3C(=O)N([C@@H](C)CO)C[C@H]2C)cc1`: the cytotoxicity call was “inactive”.

Consider `C[C@@H]1CN([C@@H](C)CO)C(=O)c2cccc(NC(=O)c3ccncc3)c2O[C@@H]1CN(C)Cc1ccc(-c2ccccc2)cc1`, for which the cytotoxicity call is “inactive”.

For the compound `C[C@@H]1CN([C@H](C)CO)C(=O)c2cc(NS(=O)(=O)c3cccs3)ccc2O[C@@H]1CN(C)Cc1ccc(Oc2ccccc2)cc1`, the cytotoxicity call is “active”.

For the compound `CCO[C@H]1CC(C)(C)NC(=S)N1`, the cytotoxicity call was “inactive”.

For `COc1ccc(CCNC(=O)[C@@]2(Sc3ccc(C)cc3)CC(=O)N(Cc3ccccc3C(F)(F)F)[C@@H]2c2ccc(CO)cc2)cc1`, the cytotoxicity call is “inactive”.

Consider `C[C@@H]1CN([C@@H](C)CO)C(=O)c2cc(C#CC3(O)CCCC3)cnc2O[C@H]1CN(C)S(=O)(=O)c1ccc(F)cc1`, for which the cytotoxicity call is “inactive”.

Consider `COc1ccc(CN(C)C[C@H]2Oc3c(NC(=O)Nc4ccc(C(F)(F)F)cc4)cccc3C(=O)N([C@H](C)CO)C[C@H]2C)cc1`, for which the cytotoxicity call is “inactive”.

Turning to `CC(C)CC#Cc1ccc2c(c1)O[C@H](CN(C)C(=O)c1cccnc1)[C@@H](C)CN([C@@H](C)CO)S2(=O)=O`, the cytotoxicity call is “inactive”.

For `C[C@H]1CN([C@@H](C)CO)C(=O)c2cccc(NC(=O)Nc3ccc4c(c3)OCO4)c2O[C@@H]1CN(C)S(C)(=O)=O`, the cytotoxicity call was “inactive”.

For the compound `Cn1cnc(CCNC(=O)C[C@@H]2CC[C@@H]3[C@H](COC[C@H](O)CN3C(=O)Nc3ccc(Cl)cc3)O2)c1`, the cytotoxicity call is “inactive”.

`CN(C)CCCNC(=O)[C@H]1[C@H](CO)[C@H]2Cn3c(ccc(-c4ccncc4)c3=O)[C@@H]1N2C(=O)C1CC1`: the cytotoxicity call is “inactive”.

As to `C[C@@H]1CN([C@@H](C)CO)C(=O)CCCn2nncc2CO[C@@H]1CN(C)S(=O)(=O)c1ccc(C#N)cc1`, the cytotoxicity call was “inactive”.

As for `C[C@H]1CN([C@@H](C)CO)C(=O)c2cccc(NC(=O)c3nc4ccccc4s3)c2O[C@H]1CN(C)Cc1ccc(C(F)(F)F)cc1`, the cytotoxicity call was “inactive”.

`COc1ccc(S(=O)(=O)Nc2ccc3c(c2)CC(=O)N([C@@H](C)CO)C[C@@H](C)[C@@H](CN(C)S(C)(=O)=O)O3)cc1`: the cytotoxicity call was “inactive”.

`N#CCCn1c(CC(N)=O)nc2ccccc21`: the cytotoxicity call was “inactive”.

With `COC(=O)c1cn(-c2cccc(N)c2)nn1`, the cytotoxicity call is “inactive”.

As for `CO[C@H]1CN(C)C(=O)c2ccc(NC(=O)C3CCOCC3)cc2OC[C@@H](C)N(Cc2cccnc2)C[C@H]1C`, the cytotoxicity call is “inactive”.

With `COc1ccccc1S(=O)(=O)N(C)C[C@@H]1Oc2c(NC(=O)Nc3cccc4ccccc34)cccc2C(=O)N([C@@H](C)CO)C[C@H]1C`, the cytotoxicity call was “inactive”.

On to `CO[C@H]1CN(C)C(=O)c2cc(NC(=O)Nc3ccccc3F)ccc2OC[C@@H](C)N(CCC(F)(F)F)C[C@@H]1C`, for which the cytotoxicity call is “inactive”.

As for `COc1ccc(S(=O)(=O)Nc2ccc3c(c2)C(=O)N([C@H](C)CO)C[C@H](C)[C@@H](CN(C)CC2CCCCC2)OCCCC[C@H](C)O3)cc1`, the cytotoxicity call was “inactive”.

Take `C[C@@H]1CCCCO[C@H](CN(C)S(=O)(=O)c2ccc(Cl)cc2)[C@@H](C)CN([C@@H](C)CO)C(=O)c2cc(NS(=O)(=O)c3ccc(Cl)cc3)ccc2O1`: the cytotoxicity call is “inactive”.

As to `CC[C@H](C(=O)N1CCCC[C@H]1C(=O)O[C@H](CCc1ccc(OC)c(OC)c1)c1cccc(OCC(=O)NCCNC(=O)COc2cccc([C@@H](CCc3ccc(OC)c(OC)c3)OC(=O)[C@@H]3CCCCN3C(=O)[C@@H](CC)c3cc(OC)c(OC)c(OC)c3)c2)c1)c1cc(OC)c(OC)c(OC)c1`, the cytotoxicity call was “inactive”.

Consider `Cc1noc(C)c1S(=O)(=O)Nc1ccc2c(c1)CC(=O)N([C@H](C)CO)C[C@@H](C)[C@@H](CN(C)Cc1ccc3c(c1)OCO3)O2`, for which the cytotoxicity call is “active”.

For the compound `C[C@@H]1CN([C@H](C)CO)C(=O)Cc2cc(NS(=O)(=O)c3ccc(F)cc3)ccc2O[C@H]1CN(C)Cc1ccc(Oc2ccccc2)cc1`, the cytotoxicity call was “active”.

Consider `C[C@@H]1CN([C@H](C)CO)C(=O)c2cccc(NC(=O)c3cnccn3)c2O[C@@H]1CN(C)S(=O)(=O)c1ccccc1`, for which the cytotoxicity call is “inactive”.

Consider `C[C@@H]1CN([C@@H](C)CO)C(=O)Cc2cc(NC(=O)Nc3cccc4ccccc34)ccc2O[C@H]1CN(C)Cc1ccc(Cl)c(Cl)c1`, for which the cytotoxicity call is “inactive”.

On to `C[C@@H]1CCCCO[C@H](CN(C)C(=O)Nc2cccc3ccccc23)[C@H](C)CN([C@@H](C)CO)C(=O)c2cc(NC(=O)c3ccncc3)ccc2O1`, for which the cytotoxicity call is “inactive”.

Take `C[C@H](CO)N1C[C@H](C)[C@@H](CN(C)C(=O)NC2CCCCC2)Oc2ccc(NS(C)(=O)=O)cc2CC1=O`: the cytotoxicity call was “inactive”.

Consider `CC1(C)CCC(c2ccc(Cl)cc2)=C(CN2CCN(c3ccc(C(=O)NS(=O)(=O)c4ccc(N[C@H](CCN5CCOCC5)CSc5ccccc5)c(S(=O)(=O)C(F)(F)F)c4)cc3)CC2)C1`, for which the cytotoxicity call was “active”.

For `CC(C)(C)OC(=O)C[C@@H]1CC=CC[C@H](CC(=O)N[C@@H](CO)Cc2ccccc2)C(=O)N2CCC[C@@H]2COC1=O`, the cytotoxicity call is “inactive”.

With `C[C@H]1CN([C@@H](C)CO)S(=O)(=O)c2ccc(C#CC3(O)CCCC3)cc2O[C@H]1CN(C)C(=O)Nc1ccccc1`, the cytotoxicity call is “inactive”.

Regarding `O=C1O[C@@H](c2ccccc2)[C@@H](c2ccccc2)N2[C@@H](c3ccc(OCCO)cc3)[C@]3(C(=O)Nc4ccc(C#CC5=CCCCC5)cc43)[C@@H](C(=O)N3CCCCCCC3)[C@H]12`, the cytotoxicity call was “active”.

On to `O=C(CCCCCCC(=O)Nc1ccccc1O)N/N=C/[C@H](O)[C@@H](O)[C@H](O)CO`, for which the cytotoxicity call is “inactive”.

In the case of `CC(C)NC(=O)Nc1ccc2c(c1)C(=O)N([C@@H](C)CO)C[C@@H](C)[C@@H](CN(C)Cc1ccccc1)OCCCC[C@@H](C)O2`, the cytotoxicity call is “inactive”.

On to `C[C@@H]1CCCCO[C@H](CN(C)S(=O)(=O)c2cccs2)[C@@H](C)CN([C@@H](C)CO)C(=O)c2cc(NC(=O)Nc3ccc(C(F)(F)F)cc3)ccc2O1`, for which the cytotoxicity call is “active”.

With `COc1ccc(CCN(C)CCCOc2ccc(S(=O)(=O)c3c(C(C)C)cn4ccccc34)cc2)cc1OC`, the cytotoxicity call is “active”.

Regarding `C[C@H](CO)N1C[C@H](C)[C@@H](CN(C)C(=O)Nc2ccccc2)Oc2ccc(NC(=O)Cn3cnnn3)cc2C1=O`, the cytotoxicity call was “inactive”.

With `CCCCCCCCCCCCCCCC(=O)OCC=C(C)C=CC=C(C)C=CC1=C(C)CCCC1(C)C`, the cytotoxicity call is “inactive”.

`C[C@@H]1CN([C@H](C)CO)C(=O)Cc2cc(NC(=O)CCCCCC(=O)Nc3ccccc3N)ccc2O[C@@H]1CN(C)Cc1ccc(-c2ccccc2)cc1`: the cytotoxicity call is “active”.

As for `C[C@H]1CN([C@@H](C)CO)C(=O)c2cccc(NC(=O)Nc3ccccc3)c2O[C@@H]1CN(C)Cc1ccc(Oc2ccccc2)cc1`, the cytotoxicity call was “inactive”.

Consider `Cc1ccc(S(=O)(=O)N(C)C[C@@H]2OCCCC[C@H](C)Oc3ccc(NC(=O)Nc4ccc(F)cc4)cc3C(=O)N([C@@H](C)CO)C[C@@H]2C)cc1`, for which the cytotoxicity call is “inactive”.

Consider `C[C@@H]1CCCCO[C@@H](CN(C)C(=O)c2ccccc2)[C@H](C)CN([C@@H](C)CO)C(=O)c2cc(NS(=O)(=O)c3ccc(Cl)cc3)ccc2O1`, for which the cytotoxicity call is “inactive”.

Take `C[C@@H]1CCCCO[C@H](CN(C)Cc2ccc(C(F)(F)F)cc2)[C@@H](C)CN([C@H](C)CO)C(=O)c2cc(NC(=O)CCC(F)(F)F)ccc2O1`: the cytotoxicity call was “inactive”.

Regarding `C[C@@H]1CN([C@H](C)CO)C(=O)Cc2cc(NC(=O)Cn3cnnn3)ccc2O[C@H]1CN(C)Cc1ccc2c(c1)OCO2`, the cytotoxicity call was “inactive”.

Regarding `Cc1ccc(S(=O)(=O)N(C)C[C@@H]2Oc3ccc(NC(=O)Cn4cnnn4)cc3C(=O)N([C@H](C)CO)C[C@@H]2C)cc1`, the cytotoxicity call is “inactive”.

Regarding `COc1ccc(S(=O)(=O)N(C)C[C@@H]2Oc3ccc(NS(=O)(=O)c4c(C)noc4C)cc3C(=O)N([C@@H](C)CO)C[C@H]2C)cc1`, the cytotoxicity call is “inactive”.

Turning to `O=C(CCCCCNC(=O)OCCCCO[C@@H]1C[C@H](c2ccc(C(F)(F)F)cc2)C=C(C(=O)N2CCN(Cc3ccc4c(c3)OCO4)CC2)O1)NO`, the cytotoxicity call was “inactive”.

Take `COc1ccc(S(=O)(=O)N(C)C[C@@H]2Oc3ccc(NS(=O)(=O)c4ccccc4)cc3CC(=O)N([C@H](C)CO)C[C@@H]2C)cc1`: the cytotoxicity call was “inactive”.

For the compound `CCNc1ncnc2c1nnn2C`, the cytotoxicity call is “inactive”.

In the case of `COCC(=O)N(C)C[C@@H]1Oc2cc(C#C[C@@H](C)O)ccc2S(=O)(=O)N([C@H](C)CO)C[C@@H]1C`, the cytotoxicity call was “inactive”.

Consider `COc1ccc(S(=O)(=O)Nc2cccc3c2O[C@@H](CN(C)Cc2ccncc2)[C@@H](C)CN([C@H](C)CO)C3=O)cc1`, for which the cytotoxicity call was “inactive”.

For `CCC(=O)N(C)C[C@@H]1Oc2ncc(C#C[C@H](C)O)cc2C(=O)N([C@@H](C)CO)C[C@H]1C`, the cytotoxicity call is “inactive”.

Take `C/C=C/c1ccc2c(c1)O[C@@H](CN(C)Cc1ccc(C(=O)O)cc1)[C@H](C)CN([C@H](C)CO)S2(=O)=O`: the cytotoxicity call is “inactive”.

For `C[C@@H]1CN([C@H](C)CO)C(=O)c2cccc(NS(=O)(=O)c3cn(C)cn3)c2O[C@@H]1CN(C)Cc1ccncc1`, the cytotoxicity call is “inactive”.

On to `C[C@@H]1CCCCO[C@@H](CN(C)CC2CC2)[C@H](C)CN([C@H](C)CO)C(=O)c2cc(NC(=O)Nc3ccccc3)ccc2O1`, for which the cytotoxicity call was “inactive”.

Turning to `O=C(CCCCCNC(=O)OCc1ccc(CO[C@H]2C[C@@H](c3ccccc3)C=C(C(=O)N3CCN(Cc4ccccc4)CC3)O2)cc1)NO`, the cytotoxicity call was “inactive”.

In the case of `CO[C@@H]1CN(C)C(=O)c2cc(NS(C)(=O)=O)ccc2OC[C@H](C)N(C(=O)C2CCCCC2)C[C@@H]1C`, the cytotoxicity call is “active”.

Turning to `CN1C(=O)c2cc(NC(=O)C3CCOCC3)ccc2OC[C@H]2O[C@H](CC(=O)NCc3ccccc3F)CC[C@H]21`, the cytotoxicity call is “inactive”.

For the compound `O=C(C[C@H]1CC=CCC[C@H](Cc2ccc(F)cc2)C(=O)OC[C@H](Cc2ccccc2)NC1=O)NCCO`, the cytotoxicity call was “inactive”.

On to `Cc1ccc(S(=O)(=O)N(C)C[C@H]2Oc3ccc(NC(=O)Nc4ccc(C(F)(F)F)cc4)cc3CC(=O)N([C@H](C)CO)C[C@H]2C)cc1`, for which the cytotoxicity call was “active”.

As for `CC1=C(C(=O)OCCN(Cc2ccccc2)c2ccccc2)[C@@H](c2cccc([N+](=O)[O-])c2)C(P2(=O)OCC(C)(C)CO2)=C(C)N1.CCO.Cl`, the cytotoxicity call was “inactive”.

In the case of `N#CCC(=O)N1CCSCC1`, the cytotoxicity call is “inactive”.

The record behind these values is the antibiotic and cytotoxicity screens of Wong et al. (2023).
